Measured values: ChEMBL document CHEMBL1961873, “Compounds: GSK PKIS; Assays: Nanosyn kinase panel” (2012)

Assays:
[1] = biological target: Mitogen-activated protein kinase 3 (Homo sapiens) (UniProt P27361); conditions: at 1 µM;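 note: values are mean percent inhibition of MAPK3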
[2] = biological target: SRSF protein kinase 3 (Homo sapiens) (UniProt Q9UPE1); conditions: at 0.1 µM
[3] = biological target: SRSF protein kinase 3 (Homo sapiens) (UniProt Q9UPE1); conditions: at 1 µM
[4] = biological target: Mitogen-activated protein kinase 14 (Homo sapiens) (UniProt Q16539); conditions: at 0.1 µM
[5] = biological target: Mitogen-activated protein kinase 14 (Homo sapiens) (UniProt Q16539); conditions: at 1 µM
[6] = biological target: Mitogen-activated protein kinase 11 (Homo sapiens) (UniProt Q15759); conditions: at 0.1 µM
[7] = biological target: Mitogen-activated protein kinase 11 (Homo sapiens) (UniProt Q15759); conditions: at 1 µM
[8] = biological target: T1, Mitogen-activated protein kinase 13 (Homo sapiens) (UniProt O15264); conditions: at 0.1 µM
T1 sequence (whole entry): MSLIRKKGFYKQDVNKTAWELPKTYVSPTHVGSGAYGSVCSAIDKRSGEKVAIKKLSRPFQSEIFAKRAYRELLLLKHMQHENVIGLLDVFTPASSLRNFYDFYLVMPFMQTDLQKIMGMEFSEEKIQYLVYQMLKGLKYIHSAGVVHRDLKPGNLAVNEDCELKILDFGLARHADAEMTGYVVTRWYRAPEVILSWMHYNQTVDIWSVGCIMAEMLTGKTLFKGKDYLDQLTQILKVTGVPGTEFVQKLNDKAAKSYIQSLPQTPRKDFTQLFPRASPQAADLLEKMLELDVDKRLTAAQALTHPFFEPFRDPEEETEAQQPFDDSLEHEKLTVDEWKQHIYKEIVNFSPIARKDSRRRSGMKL

[9] = biological target: T1, Mitogen-activated protein kinase 13 (Homo sapiens); conditions: at 1 µM
[10] = biological target: T2, Mitogen-activated protein kinase 12 (Homo sapiens) (UniProt P53778); conditions: at 0.1 µM
T2 sequence (whole entry): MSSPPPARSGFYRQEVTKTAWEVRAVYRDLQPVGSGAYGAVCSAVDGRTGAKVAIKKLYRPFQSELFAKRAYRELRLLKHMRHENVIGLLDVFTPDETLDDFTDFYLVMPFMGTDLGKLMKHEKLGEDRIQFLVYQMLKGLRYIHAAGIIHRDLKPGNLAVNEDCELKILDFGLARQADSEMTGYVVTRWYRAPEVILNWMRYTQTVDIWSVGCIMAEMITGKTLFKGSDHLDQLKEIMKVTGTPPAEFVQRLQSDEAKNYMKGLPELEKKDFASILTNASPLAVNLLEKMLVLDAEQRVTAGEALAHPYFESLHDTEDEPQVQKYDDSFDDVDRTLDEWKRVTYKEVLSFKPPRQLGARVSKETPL

[11] = biological target: T2, Mitogen-activated protein kinase 12 (Homo sapiens); conditions: at 1 µM
[12] = biological target: SRSF protein kinase 1 (Homo sapiens) (UniProt Q96SB4); conditions: at 0.1 µM
[13] = biological target: SRSF protein kinase 1 (Homo sapiens) (UniProt Q96SB4); conditions: at 1 µM
[14] = biological target: Phosphatidylinositol 4,5-bisphosphate 3-kinase catalytic subunit alpha isoform (Homo sapiens) (UniProt P42336); conditions: at 0.1 µM
[15] = biological target: Phosphatidylinositol 4,5-bisphosphate 3-kinase catalytic subunit alpha isoform (Homo sapiens) (UniProt P42336); conditions: at 1 µM
[16] = biological target: T3, Phosphatidylinositol 4,5-bisphosphate 3-kinase catalytic subunit delta isoform (Homo sapiens) (UniProt O00329); conditions: at 0.1 µM
T3 sequence (whole entry): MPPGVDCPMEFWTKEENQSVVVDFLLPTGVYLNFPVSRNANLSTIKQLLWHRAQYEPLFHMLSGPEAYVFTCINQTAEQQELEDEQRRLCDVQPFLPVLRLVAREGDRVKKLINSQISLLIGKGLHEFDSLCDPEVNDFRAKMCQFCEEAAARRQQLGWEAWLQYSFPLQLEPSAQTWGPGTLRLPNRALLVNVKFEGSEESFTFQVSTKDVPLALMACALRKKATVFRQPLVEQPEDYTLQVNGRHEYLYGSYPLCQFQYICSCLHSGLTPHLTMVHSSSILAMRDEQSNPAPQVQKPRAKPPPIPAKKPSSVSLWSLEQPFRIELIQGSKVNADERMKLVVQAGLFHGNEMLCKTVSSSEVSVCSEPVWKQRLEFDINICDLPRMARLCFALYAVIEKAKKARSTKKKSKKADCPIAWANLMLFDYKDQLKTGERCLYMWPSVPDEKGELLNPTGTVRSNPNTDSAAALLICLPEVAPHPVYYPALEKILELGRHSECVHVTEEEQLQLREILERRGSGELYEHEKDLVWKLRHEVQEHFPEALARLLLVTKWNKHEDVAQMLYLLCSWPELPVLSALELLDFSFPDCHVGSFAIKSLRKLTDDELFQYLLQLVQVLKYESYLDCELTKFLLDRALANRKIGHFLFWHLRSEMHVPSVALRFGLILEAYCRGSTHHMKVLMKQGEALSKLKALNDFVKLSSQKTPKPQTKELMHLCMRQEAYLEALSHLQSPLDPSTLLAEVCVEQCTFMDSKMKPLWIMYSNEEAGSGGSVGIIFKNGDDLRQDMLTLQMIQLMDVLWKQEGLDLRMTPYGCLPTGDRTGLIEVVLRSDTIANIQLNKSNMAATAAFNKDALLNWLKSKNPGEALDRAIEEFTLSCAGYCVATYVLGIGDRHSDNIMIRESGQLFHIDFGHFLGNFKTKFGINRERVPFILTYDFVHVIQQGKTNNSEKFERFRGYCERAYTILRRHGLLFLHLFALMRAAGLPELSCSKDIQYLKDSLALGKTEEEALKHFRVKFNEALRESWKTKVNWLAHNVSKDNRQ

[17] = biological target: T3, Phosphatidylinositol 4,5-bisphosphate 3-kinase catalytic subunit delta isoform (Homo sapiens); conditions: at 1 µM
[18] = biological target: Phosphatidylinositol 4-kinase beta (Homo sapiens) (UniProt Q9UBF8); conditions: at 0.1 µM
[19] = biological target: Phosphatidylinositol 4-kinase beta (Homo sapiens) (UniProt Q9UBF8); conditions: at 1 µM
[20] = biological target: Sphingosine kinase 1 (Homo sapiens) (UniProt Q9NYA1); conditions: at 0.1 µM;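 note: mean percent inhibition of SPHK1 activity, measured within the GSK PKIS screening panel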
Sphingosine kinase 1 (Homo sapiens), sequence (Q9NYA1 whole entry): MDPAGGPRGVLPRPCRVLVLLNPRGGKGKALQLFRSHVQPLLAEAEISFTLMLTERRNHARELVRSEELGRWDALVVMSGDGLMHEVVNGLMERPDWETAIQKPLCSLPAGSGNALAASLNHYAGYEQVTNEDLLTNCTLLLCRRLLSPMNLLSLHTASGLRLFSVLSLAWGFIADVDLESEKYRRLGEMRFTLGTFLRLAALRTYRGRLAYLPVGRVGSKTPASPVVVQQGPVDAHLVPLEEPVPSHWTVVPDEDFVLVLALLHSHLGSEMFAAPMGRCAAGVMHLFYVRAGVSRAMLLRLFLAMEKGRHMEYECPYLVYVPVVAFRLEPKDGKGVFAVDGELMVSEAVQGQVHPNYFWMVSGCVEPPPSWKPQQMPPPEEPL

SRSF protein kinase 1 (Homo sapiens), sequence (Q96SB4 whole entry, canonical isoform): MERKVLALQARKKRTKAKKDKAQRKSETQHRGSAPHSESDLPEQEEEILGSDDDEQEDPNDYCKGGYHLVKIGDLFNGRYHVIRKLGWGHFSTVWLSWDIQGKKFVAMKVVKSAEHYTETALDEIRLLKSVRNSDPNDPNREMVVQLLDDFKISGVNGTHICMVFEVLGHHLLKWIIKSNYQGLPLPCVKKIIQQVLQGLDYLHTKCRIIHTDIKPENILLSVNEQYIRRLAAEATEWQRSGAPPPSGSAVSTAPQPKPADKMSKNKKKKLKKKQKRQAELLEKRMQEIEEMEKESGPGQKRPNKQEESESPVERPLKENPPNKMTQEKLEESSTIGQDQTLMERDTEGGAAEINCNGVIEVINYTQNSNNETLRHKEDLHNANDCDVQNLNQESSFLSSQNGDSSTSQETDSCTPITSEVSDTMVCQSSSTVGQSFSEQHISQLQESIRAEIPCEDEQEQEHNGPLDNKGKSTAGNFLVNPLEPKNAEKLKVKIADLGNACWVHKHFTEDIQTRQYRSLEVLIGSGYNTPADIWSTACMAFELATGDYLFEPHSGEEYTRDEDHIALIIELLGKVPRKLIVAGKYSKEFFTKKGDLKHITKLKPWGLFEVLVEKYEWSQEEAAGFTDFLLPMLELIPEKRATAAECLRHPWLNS
Mitogen-activated protein kinase 11 (Homo sapiens), sequence (Q15759 whole entry): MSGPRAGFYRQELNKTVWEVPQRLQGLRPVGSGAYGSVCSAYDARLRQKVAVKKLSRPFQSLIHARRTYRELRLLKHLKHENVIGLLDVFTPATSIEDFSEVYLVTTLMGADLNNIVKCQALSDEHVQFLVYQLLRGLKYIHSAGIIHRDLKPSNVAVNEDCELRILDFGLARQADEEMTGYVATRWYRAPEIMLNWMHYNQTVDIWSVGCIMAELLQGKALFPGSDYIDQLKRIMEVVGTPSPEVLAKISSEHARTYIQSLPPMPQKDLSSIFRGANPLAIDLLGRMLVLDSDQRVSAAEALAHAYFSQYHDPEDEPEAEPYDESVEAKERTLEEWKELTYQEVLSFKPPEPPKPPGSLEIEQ
Mitogen-activated protein kinase 3 (Homo sapiens), sequence (P27361 whole entry): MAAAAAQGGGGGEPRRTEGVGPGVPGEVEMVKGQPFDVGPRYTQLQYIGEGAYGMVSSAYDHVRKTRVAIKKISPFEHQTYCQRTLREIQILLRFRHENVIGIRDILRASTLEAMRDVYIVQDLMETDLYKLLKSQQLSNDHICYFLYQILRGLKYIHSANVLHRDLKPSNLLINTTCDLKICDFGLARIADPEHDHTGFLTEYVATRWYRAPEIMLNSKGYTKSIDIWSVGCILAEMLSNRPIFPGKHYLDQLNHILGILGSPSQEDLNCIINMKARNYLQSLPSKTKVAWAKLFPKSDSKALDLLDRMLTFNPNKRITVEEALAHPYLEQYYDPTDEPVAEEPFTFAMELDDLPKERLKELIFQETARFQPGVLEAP
Phosphatidylinositol 4-kinase beta (Homo sapiens), sequence (Q9UBF8 2-816 limits assumed): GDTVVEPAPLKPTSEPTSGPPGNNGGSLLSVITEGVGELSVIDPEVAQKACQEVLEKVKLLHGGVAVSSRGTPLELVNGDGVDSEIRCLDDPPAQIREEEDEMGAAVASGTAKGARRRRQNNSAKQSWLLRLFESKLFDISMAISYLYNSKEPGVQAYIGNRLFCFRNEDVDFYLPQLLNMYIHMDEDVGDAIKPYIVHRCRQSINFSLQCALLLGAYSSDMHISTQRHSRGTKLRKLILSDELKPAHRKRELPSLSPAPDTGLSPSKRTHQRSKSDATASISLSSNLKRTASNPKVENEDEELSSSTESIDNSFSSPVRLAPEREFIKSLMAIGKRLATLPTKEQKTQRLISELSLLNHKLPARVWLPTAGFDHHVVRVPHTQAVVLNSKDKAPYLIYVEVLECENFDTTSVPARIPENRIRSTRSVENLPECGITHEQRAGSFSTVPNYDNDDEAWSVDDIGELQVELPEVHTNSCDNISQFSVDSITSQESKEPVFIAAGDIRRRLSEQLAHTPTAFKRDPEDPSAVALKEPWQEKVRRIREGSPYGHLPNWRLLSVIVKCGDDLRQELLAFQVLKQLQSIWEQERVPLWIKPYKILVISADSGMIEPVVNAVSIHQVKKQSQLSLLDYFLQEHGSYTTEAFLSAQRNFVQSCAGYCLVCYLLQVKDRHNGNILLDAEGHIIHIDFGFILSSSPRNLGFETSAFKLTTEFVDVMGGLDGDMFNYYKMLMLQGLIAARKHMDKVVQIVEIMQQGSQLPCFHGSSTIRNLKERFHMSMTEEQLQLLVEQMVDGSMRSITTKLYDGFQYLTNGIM
Mitogen-activated protein kinase 14 (Homo sapiens), sequence (Q16539 whole entry): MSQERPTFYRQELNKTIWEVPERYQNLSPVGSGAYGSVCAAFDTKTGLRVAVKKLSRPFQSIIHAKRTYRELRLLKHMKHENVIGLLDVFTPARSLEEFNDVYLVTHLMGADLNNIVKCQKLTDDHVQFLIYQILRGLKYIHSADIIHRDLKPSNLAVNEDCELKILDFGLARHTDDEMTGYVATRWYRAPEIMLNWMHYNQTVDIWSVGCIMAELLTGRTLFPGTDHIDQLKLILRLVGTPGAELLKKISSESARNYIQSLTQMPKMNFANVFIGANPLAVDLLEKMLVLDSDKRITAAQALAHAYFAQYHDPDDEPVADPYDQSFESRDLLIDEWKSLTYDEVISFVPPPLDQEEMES
Phosphatidylinositol 4,5-bisphosphate 3-kinase catalytic subunit alpha isoform (Homo sapiens), sequence (P42336 whole entry, canonical isoform): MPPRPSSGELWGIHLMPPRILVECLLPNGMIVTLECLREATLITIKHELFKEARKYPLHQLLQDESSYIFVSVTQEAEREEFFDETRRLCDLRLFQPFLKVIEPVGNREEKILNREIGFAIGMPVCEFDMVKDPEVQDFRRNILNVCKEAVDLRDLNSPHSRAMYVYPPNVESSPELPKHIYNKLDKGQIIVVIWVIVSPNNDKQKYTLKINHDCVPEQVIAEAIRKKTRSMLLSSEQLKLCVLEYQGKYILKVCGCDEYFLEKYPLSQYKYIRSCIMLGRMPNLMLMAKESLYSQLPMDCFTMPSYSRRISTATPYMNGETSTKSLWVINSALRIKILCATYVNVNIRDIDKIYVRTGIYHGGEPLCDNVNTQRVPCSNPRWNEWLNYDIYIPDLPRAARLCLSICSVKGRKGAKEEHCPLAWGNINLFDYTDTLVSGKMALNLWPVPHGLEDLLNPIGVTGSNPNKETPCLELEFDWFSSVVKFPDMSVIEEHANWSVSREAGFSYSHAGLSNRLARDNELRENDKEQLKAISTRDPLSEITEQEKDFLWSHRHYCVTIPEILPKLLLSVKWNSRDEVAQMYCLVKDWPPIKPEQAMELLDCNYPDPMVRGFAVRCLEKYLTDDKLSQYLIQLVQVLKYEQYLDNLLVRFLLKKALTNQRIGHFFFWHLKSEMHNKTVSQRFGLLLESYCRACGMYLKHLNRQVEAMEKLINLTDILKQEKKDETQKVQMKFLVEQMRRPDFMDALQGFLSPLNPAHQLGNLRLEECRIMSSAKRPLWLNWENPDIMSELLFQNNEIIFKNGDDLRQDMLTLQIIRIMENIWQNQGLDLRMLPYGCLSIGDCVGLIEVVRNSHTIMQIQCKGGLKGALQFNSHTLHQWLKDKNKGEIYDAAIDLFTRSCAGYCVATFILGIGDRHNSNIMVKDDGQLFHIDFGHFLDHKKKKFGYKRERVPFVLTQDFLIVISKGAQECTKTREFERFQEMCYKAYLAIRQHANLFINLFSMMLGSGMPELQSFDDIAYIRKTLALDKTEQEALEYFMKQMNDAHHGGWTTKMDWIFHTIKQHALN
SRSF protein kinase 3 (Homo sapiens), sequence (Q9UPE1 whole entry): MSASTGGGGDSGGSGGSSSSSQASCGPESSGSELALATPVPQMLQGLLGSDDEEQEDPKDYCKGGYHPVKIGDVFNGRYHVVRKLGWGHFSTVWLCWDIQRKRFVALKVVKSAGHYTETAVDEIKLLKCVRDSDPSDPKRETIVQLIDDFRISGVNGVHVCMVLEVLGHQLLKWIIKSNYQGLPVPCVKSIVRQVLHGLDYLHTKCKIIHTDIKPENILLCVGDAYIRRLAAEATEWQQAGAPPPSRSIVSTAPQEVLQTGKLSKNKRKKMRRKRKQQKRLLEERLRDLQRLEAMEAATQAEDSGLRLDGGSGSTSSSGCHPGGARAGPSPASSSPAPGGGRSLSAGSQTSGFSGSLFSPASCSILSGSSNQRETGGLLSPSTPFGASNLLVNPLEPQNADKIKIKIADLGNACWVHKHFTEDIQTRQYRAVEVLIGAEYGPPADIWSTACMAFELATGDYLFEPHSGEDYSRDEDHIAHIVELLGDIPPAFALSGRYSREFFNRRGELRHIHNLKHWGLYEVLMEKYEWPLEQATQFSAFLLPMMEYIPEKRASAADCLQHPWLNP

| Compound | inhibition [1] [%] | inhibition [2] [%] | inhibition [3] [%] | inhibition [4] [%] | inhibition [5] [%] | inhibition [6] [%] | inhibition [7] [%] | inhibition [8] [%] | inhibition [9] [%] | inhibition [10] [%] | inhibition [11] [%] | inhibition [12] [%] | inhibition [13] [%] | inhibition [14] [%] | inhibition [15] [%] | inhibition [16] [%] | inhibition [17] [%] | inhibition [18] [%] | inhibition [19] [%] | inhibition [20] [%] |
| --- | --- | --- | --- | --- | --- | --- | --- | --- | --- | --- | --- | --- | --- | --- | --- | --- | --- | --- | --- | --- |
| CCc1cccc(NC(=O)Nc2ccc(Oc3ccc4nc(NC(=O)OC)[nH]c4c3)cc2)c1 | 2.79 | 1.41 | 2.28 | 2.41 | 3.05 | 1.54 | 6.14 | 0.54 | 0.33 | -0.64 | 1.54 | 0.34 | 1.37 | 0.8 | 2.44 | 0.28 | 3.23 | 5.24 | -4.52 |  |
| COc1ccc(-c2coc3ncnc(N)c23)cc1 | 2.51 | -0.31 | -3.44 | 4.37 | 13.4 | 4.69 | 7.25 | 1.38 | 5.26 | 1.11 | 2.95 | -2.53 | -4.3 | 3.88 | 8.12 | 2.89 | 11.6 | 2.15 | -0.74 | -2.41 |
| CC1=C(C(=O)Nc2ccc3[nH]ncc3c2)C(c2ccc3ccccc3c2)CC(=O)N1 (centres undefined) | 22.4 | 0.02 | -0.13 | 3.64 | 5.06 | -1.05 | 2.44 | 3.08 | 2.24 | -0.44 | 1.97 | -1.36 | 0.02 | 5.28 | 5.6 | 4.38 | 4.97 | -1.78 | 0.34 | 1.83 |
| O=C1NC(=O)C(c2ccc(Cl)cc2)=C1Nc1ccc(Cl)c(C(=O)O)c1 | 0 | 0.85 | 1.51 | 0.32 | -0.58 | -1.36 | -1.39 | -5.51 | -3.8 | -2.36 | -2.21 | 1.64 | 3.21 | 1.09 | 2.23 | 3.38 | 2.76 | -1.72 | -4.96 | -1.27 |
| NS(=O)(=O)c1cccc(-c2ccc3c(NC(=O)C4CC4)n[nH]c3c2)c1 | -0.05 | -0.57 | -6.73 | 6.37 | 9.34 | 1.5 | 5.3 | -0.02 | -0.14 | -0.74 | -1.58 | 1.47 | 1.47 | 2.99 | 3.6 | 7.35 | 8.71 | 1.29 | -3.98 | 0.58 |
| NCc1ccc(-c2nc(-c3ccc(Cl)c(O)c3)c(-c3ccncc3)[nH]2)cc1 | 0.95 | -2.12 | -2.01 | 41 | 77.1 | 13.6 | 54 | -0.52 | 1.79 | -0.97 | 2.04 | -1.76 | -4.18 | -0.47 | 3.94 | 0.9 | 6.6 | -3.9 | -2.79 | 2.55 |
